# The OligoGym collection
# How the values were obtained:
# Assay in all cases: pooled miR-30 sensor sort-seq; sequence = guide strand
# Details in all cases: shRNA
# FAM73A = molecular target: FAM73A
# FAN1 = molecular target: FAN1
# FBXL3 = molecular target: FBXL3
# FCF1 = molecular target: FCF1
# FGF23 = molecular target: FGF23
# FIZ1 = molecular target: FIZ1
# FKBPL = molecular target: FKBPL
# FKBP10 = molecular target: FKBP10
# FKTN = molecular target: FKTN
# FNBP1L = molecular target: FNBP1L
# FPGS = molecular target: FPGS
# FPGT-TNNI3K = molecular target: FPGT-TNNI3K
# FRMD4B = molecular target: FRMD4B
# Note: reference of the scale not given here.
sequence,measurement,setting,value
AACAACTTGAACCTTTGTCTGA,sensor-assay potency score (higher = more potent),FAM73A,-0.33
TTGAACCTTTGTCTGATGCTGC,sensor-assay potency score (higher = more potent),FAM73A,0.182
TTGAACTTTTTACAGCTCGGAG,sensor-assay potency score (higher = more potent),FAN1,-1.04
TACATCACTAAGTTCACTTTGG,sensor-assay potency score (higher = more potent),FBXL3,0.0732
TACTCTTCTGAATAGTATGGAA,sensor-assay potency score (higher = more potent),FBXL3,-0.502
TGTGTGTACATGGTAATCGTTC,sensor-assay potency score (higher = more potent),FCF1,-0.765
TCCATGCAGAGGTATCTTCTGC,sensor-assay potency score (higher = more potent),FGF23,-1.48
TTGAAGGGCTTCACGTCGGTGT,sensor-assay potency score (higher = more potent),FIZ1,0.144
TAGTTAGCTCTGTCCAGCCCTC,sensor-assay potency score (higher = more potent),FKBPL,-1.24
TTCGGTAGGAGGGTCTCGGGGC,sensor-assay potency score (higher = more potent),FKBPL,-0.399
TGAGCGGAACAGCTTCTCGCAC,sensor-assay potency score (higher = more potent),FIZ1,-1.25
TGGTACAGGGTGTCTTCCGAGG,sensor-assay potency score (higher = more potent),FIZ1,-1.47
TTGAGGTAGCACTCGTGGCGGA,sensor-assay potency score (higher = more potent),FIZ1,-0.466
TAATCTTCCTTCTCTCTCCAGG,sensor-assay potency score (higher = more potent),FKBP10,-0.239
TAGATCAGTCCATTCTACTGGG,sensor-assay potency score (higher = more potent),FIZ1,0.523
ATGAAGGACAGTTCGTTCTGGA,sensor-assay potency score (higher = more potent),FKBPL,0.322
ATAGCTTGAATCAAACTTCTTG,sensor-assay potency score (higher = more potent),FKBP10,0.371
TTGATCAGCCAACCAGAGCCGA,sensor-assay potency score (higher = more potent),FKBP10,-0.877
ATCTTCTTGACAAAGCTCCCAT,sensor-assay potency score (higher = more potent),FKBPL,-0.554
TTGAATCAAACTTCTTGCCATC,sensor-assay potency score (higher = more potent),FKBP10,-0.96
TTGGCATGAAGGACAGTTCGTT,sensor-assay potency score (higher = more potent),FKBPL,0.00211
TTTCTCACCAGTGTGGACGACC,sensor-assay potency score (higher = more potent),FIZ1,-0.391
AACAGCTTCTCGCACTCGGAGC,sensor-assay potency score (higher = more potent),FIZ1,-1.76
TTCCTCACCTTGACACATGGAC,sensor-assay potency score (higher = more potent),FKBPL,-0.29
TCTATCGCCAGCACCTTCTTGA,sensor-assay potency score (higher = more potent),FKBPL,0.068
TATGGTTTTCTCAGGGTCCTGC,sensor-assay potency score (higher = more potent),FKBP10,0.0683
TGGTTGGCTAGGTTGAAGCTGT,sensor-assay potency score (higher = more potent),FIZ1,-0.915
TCAAACAGCAGCACAGCACTGC,sensor-assay potency score (higher = more potent),FKBP10,0.521
TAGCTGGTGTCGAAGAAGGTGC,sensor-assay potency score (higher = more potent),FKBP10,-0.841
TTAACTGCACGCCACTGTGTGC,sensor-assay potency score (higher = more potent),FKTN,-1.27
TGACACATGGACTCCAAGCATT,sensor-assay potency score (higher = more potent),FKBPL,-1.29
TTCCTTCTCGCTAGTCTCCAGC,sensor-assay potency score (higher = more potent),FKBPL,-1.31
TTCCTTGTTCCACACATCCAGC,sensor-assay potency score (higher = more potent),FKBP10,-1.14
TCGTCGACTGTGATCTTGCCGT,sensor-assay potency score (higher = more potent),FKBP10,-0.799
TGAAGCTGTGCTTGAAACCCTT,sensor-assay potency score (higher = more potent),FIZ1,-0.439
TAGCTGGACAGCGTCCTTCGGG,sensor-assay potency score (higher = more potent),FKBP10,-1.26
ATTTTGACAAACCAGCTCCATT,sensor-assay potency score (higher = more potent),FKTN,-1.46
TTGAAGTCGCGCTCGCAGCGCG,sensor-assay potency score (higher = more potent),FIZ1,-0.792
TCTCGCACTCGGAGCAGCCGAA,sensor-assay potency score (higher = more potent),FIZ1,-1.41
TTTCGGTAGGAGGGTCTCGGGG,sensor-assay potency score (higher = more potent),FKBPL,-1.79
TTGAGTATGCTCTAGAATTTGG,sensor-assay potency score (higher = more potent),FKBPL,-0.551
TTCTCGCACTCGGAGCAGCCGA,sensor-assay potency score (higher = more potent),FIZ1,-1.7
TTGAAGATTAGCACGGCAGAGC,sensor-assay potency score (higher = more potent),FKBP10,-0.871
TAAATAGTGCTTGTAGTAGTAC,sensor-assay potency score (higher = more potent),FKTN,-0.0376
ATGTCTACAAACTCAGTCCAGC,sensor-assay potency score (higher = more potent),FKTN,-1.47
TAGCTTGAATCAAACTTCTTGC,sensor-assay potency score (higher = more potent),FKBP10,0.0257
TAATCTGAATAACTGAATCAAG,sensor-assay potency score (higher = more potent),FKBPL,-1.19
TAGTACAACTGAAACAGCAGAA,sensor-assay potency score (higher = more potent),FKTN,0.161
TTGTAGTTGCTTGTAAATCTGA,sensor-assay potency score (higher = more potent),FNBP1L,-0.235
TGAAGTTCTGTTGGTCTGCGTT,sensor-assay potency score (higher = more potent),FPGS,-0.752
TTCACCTGCTCCAGGTAGCCGG,sensor-assay potency score (higher = more potent),FPGS,-1.54
TGTCTGAGGGTCACCCCGCTGG,sensor-assay potency score (higher = more potent),FPGS,-0.513
TTCTTTTTCCTTGATCTGCAGG,sensor-assay potency score (higher = more potent),FPGT-TNNI3K,-0.729
TCACTGTGAAGTTCTGTTGGTC,sensor-assay potency score (higher = more potent),FPGS,0.188
TTTATTTCTGCATCGTCCTTTA,sensor-assay potency score (higher = more potent),FPGT-TNNI3K,-0.351
TTTGACTAGGTCAATGCTCTTG,sensor-assay potency score (higher = more potent),FPGT-TNNI3K,-0.0852
TGCCTGTGGATGACACCTCTGT,sensor-assay potency score (higher = more potent),FPGS,-0.547
TTGAAACTGAAATCCTTCGTGG,sensor-assay potency score (higher = more potent),FRMD4B,0.853
TTCCTGATGATGTTGGTGCAGT,sensor-assay potency score (higher = more potent),FPGS,-0.727
TTGTCATCTAATTTGAACGCAG,sensor-assay potency score (higher = more potent),FRMD4B,-0.725
